What was measured:
[1] = test system: Staphylococcus aureus MW2 delta-mecA (mecA-); experiment: normalized GFP fluorescence (growth of mecA- strain) (fraction of control range); higher = more growth of mecA- strain; conditions: compound concentration: 150 uM; cefoxitin: subinhibitory; fluorescent label: GFP
Method in brief: (§1)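 Single-replicate 1536-well plates carried 150 μM compound (1.5% DMSO), onto which 5 µL/well of a 1:1 mix of pre-induced S. aureus MW2 cells was dispensed: gene-carrying cells tagged with DsRed and deletion cells tagged with GFP, in LB with a subinhibitory antibiotic dose set daily. Incubation ran 20 h at 37 °C, 90% humidity, unshaken, followed by DsRed (540/590) and GFP (485/520) reads. Per-plate scaling of each channel used single-strain control medians, and plates with high untreated ratios and rows with DsRed/GFP >10 were excluded.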

[2] = test system: Staphylococcus aureus MW2 (mecA+); experiment: normalized DsRed fluorescence (growth of mecA+ strain) (fraction of control range); higher = more growth of mecA+ strain; conditions: compound concentration: 150 uM; cefoxitin: subinhibitory; fluorescent label: DsRed
Method in brief: as §1

Structure (SMILES) | normalized GFP fluorescence [1] | normalized DsRed fluorescence [2]
CC(C)(C)NCC(O)COc1cccc2c1CC(O)C(O)C2 (stereo not drawn) | 0.721 | 0.671
CC[C@@]1(O)C(=O)OCc2c1cc1n(c2=O)Cc2cc3c(CN(C)C)c(O)ccc3nc2-1 | 0.791 | 0.763
N[C@@H](Cc1cc(I)c(Oc2cc(I)c(O)c(I)c2)c(I)c1)C(=O)O | 0.297 | 0.575
CCCC1O[C@@H]2C[C@H]3[C@@H]4CCC5=CC(=O)C=C[C@]5(C)[C@H]4[C@@H](O)C[C@]3(C)[C@]2(C(=O)CO)O1 (stereo partly drawn) | 0.226 | 1.12
NC(=O)N1c2ccccc2C=Cc2ccccc21 | 0.497 | 0.792
C[C@]12CC[C@@H]3c4ccc(O)cc4C[C@@H](CCCCCCCCC[S+]([O-])CCCC(F)(F)C(F)(F)F)[C@H]3[C@@H]1CC[C@@H]2O (stereo partly drawn) | 0.185 | 0.667
COc1cc2ncnc(Nc3ccc(F)c(Cl)c3)c2cc1NC(=O)/C=C/CN1CCCCC1 | 0.102 | 0.557
CCC[C@H](NC(=O)[C@@H]1[C@H]2CCC[C@H]2CN1C(=O)[C@@H](NC(=O)[C@@H](NC(=O)c1cnccn1)C1CCCCC1)C(C)(C)C)C(=O)C(=O)NC1CC1 [Telaprevir (VX-950)] | 0.0337 | 1.39
CC(=O)N[C@H]1[C@H]([C@H](O)[C@H](O)CO)OC(C(=O)O)=C[C@@H]1NC(=N)N [Zanamivir (Relenza)] | 0.233 | 0.719
CCOc1cc(CC(=O)N[C@@H](CC(C)C)c2ccccc2N2CCCCC2)ccc1C(=O)O | -0.00461 | 0.578
COc1cc2/c(=N/c3ccc(Br)cc3F)nc[nH]c2cc1OCC1CCN(C)CC1 [Vandetanib (Zactima)] | 0.22 | 1.19
CC(C)NCC(O)COc1cccc2[nH]ccc12 (stereo not drawn) | 0.242 | 1.01
CC(C)NCC(O)c1ccc(NS(C)(=O)=O)cc1 (stereo not drawn) | 0.417 | 0.703
O=C(NCC1CCCCN1)c1cc(OCC(F)(F)F)ccc1OCC(F)(F)F (stereo not drawn) | 0.508 | 0.624
NCC(=O)CCC(=O)O | 0.315 | 1.12
C[C@@H]1C[C@H]2[C@@H]3C[C@H](F)C4=CC(=O)C=C[C@]4(C)[C@@]3(F)[C@@H](O)C[C@]2(C)[C@@]1(O)C(=O)CO | 0.766 | 0.847
COc1cc2nccc(Oc3ccc(NC(=O)C4(C(=O)Nc5ccc(F)cc5)CC4)cc3)c2cc1OC [Cabozantinib malate] | 0.367 | 0.686
CN(C)CCC(c1ccc(Br)cc1)c1ccccn1 (stereo not drawn) | 0.11 | 1.02
O=C(O)P(=O)(O)O | 0.285 | 0.7

— the supplement of paper PMC7695840
